Screening results from PubChem BioAssay.
Shown are actives, neighbours in structure and some others; about 14% of the full set was active somewhere.
HCMV inh = human cytomegalovirus inhibition; HFF cells, HCMV-luciferase reporter, 72 h; stronger effect = lower value; activity change, negative = inhibition, % at 57.5 µM; 410,000 tested, 4.5% active; in the data active = activity change below about -60%; inconclusive = no clear call, values can overlap the other calls; inactive = above about -39%
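Two-dose cell screen: HFF monolayers treated with compounds and infected with luciferase-expressing HCMV at 1 PFU/cell, 72 h at 37C, then lysed for luciferase measurement.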
LASV entry inh = blocks Lassa virus binding to or entry into cells | Lassa virus pseudotype entry inhibition, cell reporter | Potency, µM (doses to about 37.9 µM), hits mostly inhibitors | 300,000 tested, 1.2% active; calls by dose curve; tested in HEK293 cells; note: nearly all actives have a fitted effect of over 50% in size
Pf growth 48h = P. falciparum growth inhibition at 48 hours (one generation); 310,000 tested, 5.9% active; P. falciparum luciferase growth in erythrocytes, 48 h; AID 504832; Potency, µM (highest dose often 28.7 µM), most hits filed as inhibitors
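Luminescence readout; reporter = integrated firefly luciferase in P. falciparum. RBC culture at 2% hematocrit, 0.1% parasitemia final, 37 C/5% CO2; decreased signal taken as growth inhibition.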
Pf growth 96h = P. falciparum growth inhibition at 96 hour, primary screen for plastid delayed-death inhibitors; P. falciparum luciferase reporter growth, 96 h; Potency, µM (doses to about 28.7 µM), most hits filed as inhibitors; 320,000 tested, 6.9% active; AID 504834
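P. falciparum expressing integrated firefly luciferase grown in erythrocytes (2% hematocrit, 0.05% parasitemia final) with compounds for 96 hours at 37 C, 5% CO2. Growth inhibition read as loss of luminescence after adding luciferase detection reagent.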
Marburg entry inh = Marburg virus entry inhibition; 300,000 tested, 1.8% active; AID 540276; Potency, µM (highest dose often 37.8 µM), most hits filed as inhibitors; Marburg virus pseudotyped entry inhibition, cell reporter; calls by dose curve; tested in HEK293 cells
HCV inh = HCV inhibition; AID 651820; 340,000 tested, 3.4% active; Huh7.5.1 HCVcc-Cre infection, luciferase reporter, 44 h; Potency, µM (top dose mostly 41.8 µM), hits mostly inhibitors
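Cells (1,000/well) were plated 4 h before compound, then infected with HCVcc-Cre virus (~0.5 moi). After 44 h further culture, infection was read as luciferase luminescence following a 15 min substrate incubation at room temperature.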
Hits are given with their value; 0 = inactive; ? = inconclusive; - = no result shown; ! = not confirmed by another sample; [ ] = dose if it differs, or a comment. Unless noted, calls come from the whole dose curve; as a rule, active = well fitted inhibition curve with a large enough effect; inconclusive = small, poorly fitted or top-dose-only effect, or another doubt; inactive = no such curve, though single readings can be large or run the other way.

SMILES	HCMV inh	LASV entry inh	Pf growth 48h	Pf growth 96h	Marburg entry inh	HCV inh
COc1ccc(C2C3C(=O)N(Cc4ccccc4)C(=O)C3ON2c2ccccc2)c(OC)c1OC (stereo unspecified)	0	5.62µM	?	?	?	?
O=S(=O)(CCN1CCN(c2ccccc2O)CC1)c1cc(Cl)ccc1Cl	0	0	0	0	0	0
CC(=O)N1CCN(CC(=O)c2ccc(Br)cc2)CC1	0	0	0	0	0	0
CCc1cccc(CC)c1-n1c(SCc2cc(=O)n3ccsc3n2)nnc1-c1cccnc1	0	0	15µM	10µM	0	0
O=C(Cn1cc(C(F)(F)F)ccc1=O)N1CCN(S(=O)(=O)c2ccc(Cl)cc2)CC1	0	0	2.9µM	?	0	0
CCOC(=O)c1ccc(N2C(=O)C3C(C2=O)C(C(=O)c2ccc(Cl)cc2)N2CCCC32)cc1 (stereo unspecified)	0	0	13µM	0	0	0
CC(=NNc1nc2ccccc2s1)c1ccncn1	-100	?	-	-	?	?
COc1ccc(/C(N)=N/OC(=O)C2CCC(=O)N2S(=O)(=O)c2ccc(C)cc2)cc1OC (stereo unspecified)	-87.4	0	0	0	0	0
O=C(Nc1ccccc1)c1ccc2c(c1)OCCO2	0	?	0	0	?	0
O=C(Nc1ccc(F)cc1)c1ccc(Cn2nc(N3CCN(c4ccccc4)CC3)ccc2=O)o1	-62	?	-	-	-	-
COc1ccc(C)cc1NC(=O)CN1CCN(S(=O)(=O)c2ccc(F)cc2)CC1	0	0	?	-	0	0
Cc1cc(-c2ccccc2)cc(C)[n+]1Cc1ccccc1	-93	-	0.74µM	0.37µM	-	0
CC(Oc1ccccc1)C(=O)N1CCN(c2ccc(N3CCCCCC3)nn2)CC1 (stereo unspecified)	0	0	?	10µM	0	?
COCOc1ccc(-c2ncc(OCCN3CCCC3=O)nc2NC(=O)c2cc3ccccc3s2)cc1	-101	-	-	-	-	-
COc1ccc(Nc2cc(C)c3c(O)cccc3n2)cc1	0	-	2.3µM	1.7µM	-	?
O=C(O)c1ccccc1NC(=O)C(c1ccccc1)c1ccccc1	0	0	-	-	0	0
O=C(COC(=O)c1cccc(S(=O)(=O)N2CCCC2)c1)Nc1cccc(Br)c1	0	-	-	-	-	-
O=S(=O)(Nc1ccccc1C(F)(F)F)c1ccc(-c2ccccn2)s1	0	-	0	0	-	0
O=C1CN(C(=O)COC(=O)CCS(=O)(=O)c2ccccc2Cl)c2ccccc2N1	0	-	-	-	-	0
Cc1ccc2[nH]c(=O)c(Cc3ccccc3)c(O)c2c1	0	0	0	0	0	0
C=CCC12OC3(OC)CC1[C@H](C)[C@@H](c1ccccc1)C2[C@@]3(C)O (stereo partly specified)	-	-	-	-	0	-
CCC(=O)c1c(NCCc2ccccc2)cc(C)oc1=O	-98	0	0	?	0	?
Nc1cc(-c2ccc(Cl)cc2)nn1S(=O)(=O)c1ccc(Cl)cc1	0	-	-	3.29µM	-	?
O=C(O)/C=C/c1ccccc1[N+](=O)[O-]	0	0	?	0	0	0
CCOC(=O)c1ccc(NC(=O)CCc2nc(-c3ccccc3Cl)no2)cc1	0	?	0	0[5.75 µM]	?	11µM
SMILES	HCMV inh	LASV entry inh	Pf growth 48h	Pf growth 96h	Marburg entry inh	HCV inh
CC1CCc2nc3ncn(Cc4ccccc4F)c(=O)c3cc2C1 (stereo unspecified)	0	?	-	-	-	-
COc1ccc(NC(=O)Cc2c(SC)c3ccccc3n2Cc2ccccc2)cc1	-87	0	12µM	7.4µM	?	0
O=C(O)Cc1nn(Cc2ccc(Cl)cc2)c(=O)c2ccccc12	-69	0	0	?	?	0
CCOCN(C(=O)Cn1cnc2ccccc21)c1c(C)cccc1CC	0	0	?	0	0	0
CCOc1cc(NC(=S)Nc2cccc(OC)c2)c(OCC)cc1NC(=O)c1ccc(C)cc1	0	0	?	0	?	?
O=C(Cc1ccccn1)N1CC(=O)N2[C@H](C1)[C@@H](c1ccc(Br)cc1)[C@@H]2CO	0	-	-	-	-	-
O=c1c(O)c(-c2ccc3c(c2)OCO3)oc2ccccc12	0	0	?	?	0	0
O=[N+]([O-])c1ccc(C[n+]2ccc(Cc3ccccc3)cc2)cc1	-74	0	3.7µM	0	0	0
CC(C)(C)c1ccc(C(=O)Nc2nc3nc(-c4ccccc4)cc(=O)n3[nH]2)cc1	0	0	-	-	0	-
COCCn1c(C)cc(C(=O)COC(=O)c2ccccc2Br)c1C	-82	-	0	0	-	0
COc1ccc2cc(CN(CC3CCCO3)S(=O)(=O)c3ccccc3)c(=O)[nH]c2c1 (stereo unspecified)	0	0	0	-	0	0
NCCSC1CC(=O)N(c2ccc(Cl)c(Cl)c2)C1=O (stereo unspecified)	0	0	0	?	?	0
CCCc1nn2c(=O)cc(COC(=O)c3ccco3)nc2s1	0	0	-	-	-	-
COc1cccc(-c2cc3nc(C)cc(N4CCN(C(=O)c5ccoc5)CC4)n3n2)c1	0	-	-	-	-	-
COC(=O)c1cn(NC(=O)c2cnccn2)c(=O)c2ccccc12	0	0	9.3µM	0	0	?
COc1ccc(-c2cc(N)n(S(=O)(=O)c3ccc(F)cc3)n2)cc1OC	0	-	-	0	-	10µM
Nc1ncnc2c1ncn2[C@@H]1O[C@H](CNCc2ccc(OCC(=O)Nc3ccccn3)cc2)[C@@H](O)[C@H]1O	?	-	-	-	-	0
COc1ccc2c(c1)[C@@]1(OCCC=C[C@@H]1C)C(=O)N2Cc1ccc(F)cc1	-	?	-	-	0	-
Cc1cc(-c2ccccc2)cc(C)n1	?	0	-	-	0	0
CSc1ccccc1OCc1cc(C(=O)NCCC2=CCCCC2)no1	0	0	0	0	?	0
CC#CCN1C(=O)N(C)C(c2ccccc2)C(C(=O)OC)=C1C (stereo unspecified)	-	-	-	-	0	-
O=C1N(CCCN2C(=O)C3(OCCO3)c3ccccc32)c2ccccc2C12OCCO2	0	0	?	8.3µM	0	0
CCOC(=O)N1CCN(C(=O)CCN2C(=O)COc3ccccc32)CC1	-62	0	0	0	0	0
Cc1cc(C)cc(NC(=S)N(Cc2ccc(Cl)cc2)Cc2ccc(C(=O)O)cc2)c1	0	0	0	?	0	0
Cc1nn(C)c(Oc2ccc(Cl)cc2)c1C(=O)Nc1ccc(F)cc1F	-60	0	0	?	0	10µM
